Reference: PubChem BioAssay (NCI)
The panel holds about 83,000 compounds, 20% with a hit somewhere; the sample as a whole holds those more often.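 Method: cells in 96-well plates; compound added at one concentration; 48 h incubation; percent growth measured; values under 10 scored active.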 Values without a mark were called inactive. Activity calls are given as the source filed them.

Assays:
Assay in all cases: NCI-60 one-dose screen, 48 h (100 = growth as untreated, 0 = no growth, -100 = all killed)
Settings in all cases: 10 µM unless noted
SR leukemia = tested on: SR leukemia
RPMI-8226 leukemia = tested on: RPMI-8226 leukemia
OVCAR-8 ovarian = tested on: OVCAR-8 ovarian
OVCAR-5 ovarian = tested on: OVCAR-5 ovarian
OVCAR-4 ovarian = tested on: OVCAR-4 ovarian
SK-OV-3 ovarian = tested on: SK-OV-3 ovarian
IGROV1 ovarian = tested on: IGROV1 ovarian
OVCAR-3 ovarian = tested on: OVCAR-3 ovarian
HS 578T breast = tested on: HS 578T breast
NCI/ADR-RES ovarian = tested on: NCI/ADR-RES ovarian
T-47D breast = tested on: T-47D breast
BT-549 breast = tested on: BT-549 breast
MDA-MB-435 melanoma = tested on: MDA-MB-435 melanoma
SW-620 colon = tested on: SW-620 colon
MCF7 breast = tested on: MCF7 breast
HCC-2998 colon = tested on: HCC-2998 colon
KM12 colon = tested on: KM12 colon
HCT-116 colon = tested on: HCT-116 colon

| SMILES | growth (SR leukemia) | growth (RPMI-8226 leukemia) | growth (OVCAR-8 ovarian) | growth (OVCAR-5 ovarian) | growth (OVCAR-4 ovarian) | growth (SK-OV-3 ovarian) | growth (IGROV1 ovarian) | growth (OVCAR-3 ovarian) | growth (HS 578T breast) | growth (NCI/ADR-RES ovarian) | growth (T-47D breast) | growth (BT-549 breast) | growth (MDA-MB-435 melanoma) | growth (SW-620 colon) | growth (MCF7 breast) | growth (HCC-2998 colon) | growth (KM12 colon) | growth (HCT-116 colon) |
| --- | --- | --- | --- | --- | --- | --- | --- | --- | --- | --- | --- | --- | --- | --- | --- | --- | --- | --- |
| CN1CCN(Cc2ccc(NC(=O)c3cncc(C#Cc4cnccc4C(F)(F)F)c3)cc2C(F)(F)F)CC1 | 37.3% | 70.6% | 92.2% | 67.4% | 59.2% | 89% | 58.3% | 105% | 53% | 85.8% | 92.2% | 91.8% | 54.7% | 62.8% | 49% | 65.7% | 20.8% |  |
| CSc1nc(O)c(-c2ccccc2)c(=O)[nH]1 | 96% | 102% | 101% | 97.5% | 108% | 116% | 104% | 120% | 110% | 106% | 100% | 103% | 101% | 98.8% | 96.3% |  | 103% | 99.4% |
| CN(C)C(=O)c1cc2cnc(Nc3ccc(-c4csc5c(=O)cc(N6CCOCC6)oc45)cc3)nc2n1C1CCCC1 | 0.0235% (active) | -46.7% (active) | 2.54% (active) | -9.43% (active) | 12.4% | -28.3% (active) | -7.11% (active) | 2.63% (active) | -8.99% (active) | 0.628% (active) | -4.72% (active) | -79.1% (active) | -38.7% (active) | -45.6% (active) | -46.8% (active) | -44.6% (active) | -86.9% (active) |  |
| CC(=O)CCSc1ccc(OC(C)=O)cc1 | 90.1% | 92.8% | 96.6% | 111% | 107% | 101% | 114% | 104% | 106% | 106% | 91.9% | 96.5% | 104% | 105% | 102% |  | 99.9% | 97% |
| CC(=O)[C@@H]1CC[C@]2(C(N)=O)CC[C@]3(C)[C@H](CC[C@@H]4[C@@]5(C)CCC(=O)C(C)(C)[C@@H]5CC[C@]43C)[C@@H]12 | 94.4% | 80.4% | 109% | 101% | 89.1% | 90.6% | 107% | 103% | 120% | 98.7% | 80.2% | 93.3% | 99.9% | 110% | 89.9% | 107% | 100% |  |
| COc1ccc2c(/C=C3/C(=O)NC(=S)NC3C)cc(=O)oc2c1 (configuration not stated) | 96.6% | 117% | 91.6% | 94.1% | 100% | 100% | 96.2% | 101% | 100% | 99% | 88% | 103% | 102% | 103% | 90.1% | 96% | 99.7% |  |
| O=C1CCCN1c1cccc2cccnc12 | 101% | 102% | 103% | 109% | 110% | 114% | 107% | 110% | 97.3% | 99.3% | 97.5% | 109% | 100% | 101% | 93.3% | 86.7% | 102% |  |
| CC(C)(C)OC(=O)N1C/C(=C\c2ccoc2)C(=O)/C(=C/c2ccoc2)C1 | -8.41% (active) | -23% (active) | 101% | 97% | 100% | 99.5% | 95.6% | 106% | 90.6% | 97.6% | 82.4% | 102% | 98.2% | 56.8% | 20.5% |  | 88.8% | 21.7% |
| O=C(Nc1ccc2ncnc(Nc3ccc(Oc4cccc(F)c4)c(Cl)c3)c2c1)c1ccc(CN2CCOCC2)cc1 | 18.6% | -16.4% (active) | 6.19% (active) | 75.5% | 20.3% | 18.5% | 0.971% (active) | 23.1% | 46.6% | 4.15% (active) | -9.3% (active) | 19.9% | 22% | 38.7% | 10.5% |  | 24.6% | 13.7% |
| COc1ccc(Nc2nc(N)nc3c2CCc2occc2-3)cc1 | 85.8% | 101% | 102% | 106% | 96.9% | 97.8% | 102% | 103% | 105% | 96.2% | 83.4% | 78.3% | 105% | 106% | 78.7% |  | 95.9% | 90% |
| O=C(Nc1nc2ccc(C(=O)N3CCN(c4ccc(Cl)c(Cl)c4)CC3)cc2s1)c1ccc(NCCc2ccccc2)c([N+](=O)[O-])c1 | 98.4% | 85.5% | 97.3% | 91.3% | 87.3% | 107% | 82% | 111% | 93.5% | 101% | 84.4% | 108% | 111% | 103% | 96.7% |  | 107% | 95% |
| CC(=O)N1N=C(c2cccc(Nc3ccncc3)c2)CC1c1ccc2c(c1)OCO2 (configuration not stated) | 31.5% | 78.3% | 91.4% | 94.1% | 90.3% | 78.3% | 91.9% | 96% | 80% | 97.2% | 74.1% | -44.5% (active) | 35.1% | 86.2% | 71.4% | 94.2% | 88.2% |  |
| C=C1C(=O)O[C@H]2[C@H]1CC/C(COC(=O)CCCc1c[nH]c3ccccc13)=C\CC[C@@]1(C)O[C@@H]21 | 1.59% (active) | -17.6% (active) | 66.3% | 94.7% | 65.8% | 98.2% | 45.8% | 28.3% | 74% | 72.2% | 57.3% | 41.1% | 60.3% | 24.9% | 11% | 102% | 85.7% |  |
| COc1ccc(/C(=C\c2ccccc2)C(=O)O)cc1OC | 108% | 102% | 105% | 87.5% | 103% | 105% | 96% | 104% | 97% | 93.8% | 85.7% | 102% | 106% | 97.4% | 93.7% | 103% | 103% |  |
| COC(=O)C1=C(C(=O)ONCCN(C)C)C2C=CC1(C(Cc1ccccc1)Nc1ccc(F)cc1)O2 (configuration not stated) | 10.7% | 71.2% | 97.7% | 100% | 94.5% | 104% | 92.4% | 39.9% | 125% | 102% | -0.816% (active) | 122% | 101% | 51.8% | 97.5% |  | 94.8% | -48.9% (active) |
| Cc1ccc(C(c2c(O)c3cc(Br)ccc3[nH]c2=O)c2c(O)c3cc(Br)ccc3[nH]c2=O)cc1 | 97.3% | 73.2% | 96% | 104% | 81.7% | 86.1% | 89.6% | 86.7% | 82.4% | 101% | 71.6% | 87.4% | 86.3% | 102% | 80.2% |  | 88.2% | 82.4% |
